In PubChem BioAssay (EPA / NIEHS):
Records with an inconclusive call do not appear. Activity calls are given as the source filed them. How the source made its calls, unless noted: active means hit-call score of the fitted dose curve at least 0.9, where 1 is the maximum; inactive means score below 0.9.

Key:
[1] = read-out: succinate dehydrogenase complex iron sulfur subunit B (SDHB), SDHB (gene 6390); assay: LTEA_HepaRG_SDHB: Life Technologies and Expression Analysis (LTEA) Assay for succinate dehydrogenase complex iron sulfur subunit B (SDHB) using HepaRG (AID 2283528); conditions: mRNA level, 48 h; actives raise or lower the signal
How it was run: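 SDHB transcript level read by TaqMan qRT-PCR, housekeeping-normalised (ACTB, GAPDH, POLR2A), after 48 h chemical treatment of plated HepaRG cells; eight concentrations top 100 uM, half-log steps, 0.5% DMSO, duplicates; fitted both directions against DMSO.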

[2] = read-out: Signal transducer and activator of transcription 3 (Homo sapiens) (UniProt P40763); assay: LTEA_HepaRG_STAT3: Life Technologies and Expression Analysis (LTEA) Assay for Signal transducer and activator of transcription (STAT3) using HepaRG (AID 2283529); conditions: mRNA level, 48 h; actives raise or lower the signal
How it was run: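 Differentiated HepaRG cells, serum-free induction medium, dosed 48 h in duplicate, 8 half-log concentrations from 100 uM in 0.5% DMSO. STAT3 mRNA by qRT-PCR, normalised to ACTB, GAPDH, POLR2A; bidirectional fit versus DMSO.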

[3] = read-out: solute carrier (SLCO1B1), SLCO1B1 (gene 10599); assay: LTEA_HepaRG_SLCO1B1: Life Technologies and Expression Analysis (LTEA) Assay for solute carrier (SLCO1B1) using HepaRG (AID 2283530); conditions: mRNA level, 48 h; actives raise or lower the signal
How it was run: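 SLCO1B1 transcript levels were quantified by TaqMan qRT-PCR using three housekeeping genes for normalization. This followed 48 h chemical exposure (100 uM top, half-log, 8 points, 0.5% DMSO) of HepaRG liver cells, with gain or loss fitted relative to DMSO.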

[4] = read-out: sulfotransferase 2A1 (SULT2A1), SULT2A1 (gene 6822); assay: LTEA_HepaRG_SULT2A1: Life Technologies and Expression Analysis (LTEA) Assay for sulfotransferase 2A1 (SULT2A1) using HepaRG (AID 2283531); conditions: mRNA level, 48 h; actives raise or lower the signal
How it was run: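 Expression change of SULT2A1, by qRT-PCR with three housekeeping-gene normalization, was scored bidirectionally versus DMSO. Cells: differentiated HepaRG, dosed in duplicate for 48 h across 8 points, highest 100 µM, half-log dilution, 0.5% DMSO.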

[5] = read-out: Transforming Growth Factor (TGFA), TGFA (gene 7039); assay: LTEA_HepaRG_TGFA: Life Technologies and Expression Analysis (LTEA) Assay for Transforming Growth Factor (TGFA) using HepaRG (AID 2283532); conditions: mRNA level, 48 h; actives raise or lower the signal
How it was run: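 Differentiated HepaRG cells exposed 48 hours in serum-free induction medium, 0.5% DMSO vehicle, 8-point half-log series from 100 uM, in duplicate. TGFA mRNA by TaqMan qRT-PCR, normalised to ACTB, GAPDH, POLR2A; bidirectional fit versus DMSO.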

[6] = read-out: Transforming Growth Factor (TGFB1), TGFB1 (gene 7040); assay: LTEA_HepaRG_TGFB1: Life Technologies and Expression Analysis (LTEA) Assay for Transforming Growth Factor (TGFB1) Transporter using HepaRG (AID 2283533); conditions: mRNA level, 48 h; actives raise or lower the signal
How it was run: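 TGFB1 transcript measured by qRT-PCR with normalisation to three housekeeping genes (ACTB, GAPDH, POLR2A); human HepaRG line treated in duplicate for 48 hr with an 8-point series topping at 100 uM, 0.5% DMSO vehicle, bidirectionally fitted.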

TIMP1, TIMP1 (gene 7076) = assay: LTEA_HepaRG_TIMP1: Life Technologies and Expression Analysis (LTEA) Assay for TIMP1 using HepaRG (AID 2283534); conditions: mRNA level, 48 h; actives raise or lower the signal
How it was run: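 Bidirectional change in TIMP1 transcript versus 0.5% DMSO, measured by TaqMan qRT-PCR with three housekeeping genes for normalization. HepaRG human liver cells dosed 48 h in duplicate, top concentration 100 uM with half-log dilutions.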

[7] = read-out: Tumor necrosis factor receptor 1 (TNFRSF1A), TNFRSF1A (gene 7132); assay: LTEA_HepaRG_TNFRSF1A: Life Technologies and Expression Analysis (LTEA) Assay for Tumor necrosis factor receptor 1 (TNFRSF1A) using HepaRG (AID 2283535); conditions: mRNA level, 48 h; actives raise or lower the signal
How it was run: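 mRNA measured by qRT-PCR (TaqMan, Fluidigm arrays) against ACTB/GAPDH/POLR2A housekeepers after 48 h chemical exposure of HepaRG cells. Top concentration 100 uM, half-log 8-point series, duplicates; vehicle 0.5% DMSO, both fit directions.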

[8] = read-out: Thyroid Hormone Responsive (THRSP), THRSP (gene 7069); assay: LTEA_HepaRG_THRSP: Life Technologies and Expression Analysis (LTEA) Assay for Thyroid Hormone Responsive (THRSP) using HepaRG (AID 2283536); conditions: mRNA level, 48 h; actives raise or lower the signal
How it was run: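 Differentiated HepaRG cells treated 48 h in serum-free induction medium with 8 half-log concentrations up to 100 uM (0.5% DMSO), duplicates. THRSP mRNA by TaqMan qRT-PCR normalised to ACTB, GAPDH, POLR2A; bidirectional fit versus DMSO.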

[9] = read-out: Cellular tumor antigen p53 (Homo sapiens) (UniProt P04637); assay: LTEA_HepaRG_TP53: Life Technologies and Expression Analysis (LTEA) Assay for Tumor Protein P53 (TP53) using HepaRG (AID 2283537); conditions: mRNA level, 48 h; actives raise or lower the signal
How it was run: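 TP53 transcript measured by qRT-PCR, normalized to three housekeeping genes, after 48 h treatment of human HepaRG cultures with chemicals from 100 uM downward in half-log steps (0.5% DMSO vehicle, serum-free induction medium). Up- or down-regulation fitted against DMSO.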

[10] = read-out: UDP glucuronosyltransferase (UGT1A1), UGT1A1 (gene 54658); assay: LTEA_HepaRG_UGT1A1: Life Technologies and Expression Analysis (LTEA) Assay for UDP glucuronosyltransferase (UGT1A1) using HepaRG (AID 2283538); conditions: mRNA level, 48 h; actives raise or lower the signal
How it was run: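 HepaRG cells, 0.5% DMSO vehicle, 48 h exposure in serum-free induction medium to 8-point half-log series topping at 100 uM, in duplicate. UGT1A1 mRNA by Fluidigm qRT-PCR, normalized to ACTB/GAPDH/POLR2A; bidirectional fit versus DMSO.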

[11] = read-out: X-box binding protein 1 (XBP1), XBP1 (gene 7494); assay: LTEA_HepaRG_XBP1: Life Technologies and Expression Analysis (LTEA) Assay for X-box binding protein 1 (XBP1) using HepaRG (AID 2283540); conditions: mRNA level, 48 h; actives raise or lower the signal
How it was run: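 XBP1 transcript by qRT-PCR (housekeeping-normalized: ACTB, GAPDH, POLR2A) after 48 h chemical treatment of HepaRG cells, 8-point half-log series topping at 100 uM, vehicle 0.5% DMSO. Gain and loss of signal fitted relative to DMSO.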

[12] = LTEA_HepaRG_LDH_cytotoxicity: Cytotoxicity Assessment in the Life Technologies and Expression Analysis (LTEA) Assay (AID 2283563; active means hit-call score of the fitted dose curve at least 0.9, where 1 is the maximum)
How it was run: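 LDH release into culture medium read after 48 h chemical treatment of HepaRG cells. Duplicate wells, eight-point half-log series topping at 100 uM, 0.5% DMSO vehicle and baseline.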

[13] = TOX21_p53_BLA_p2_viability: Viability Assessment in the Tox21 HCT-116 p53 Agonism Beta-lactamase Assay, Phase 2 (AID 2283591; active means hit-call score of the fitted dose curve at least 0.9, where 1 is the maximum;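 further: compound exposure lasted 16 h at 37 °C; actives lower the ATP signal meaning cytotoxicity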)
How it was run: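 HCT116 p53-bla cells, 4000/well, dosed after 5 h plating (217-fold dilution of DMSO stocks) and incubated 16 h at 37C. Viability taken as cellular ATP by CellTiter-Glo luminescence after 30 min RT; signal loss marks cytotoxicity.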

[14] = target: Cellular tumor antigen p53 (Homo sapiens) (UniProt P04637); assay: TOX21_p53_BLA_p3_ratio: Tox21 HCT-116 p53 Agonism Beta-lactamase Assay, Ratio, Phase 3 (AID 2283596; active means hit-call score of the fitted dose curve at least 0.9, where 1 is the maximum)
How it was run: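 HCT116 p53-bla cells (4000/well) given compound in DMSO (217-fold dilution) after 5 h, incubated 16 h at 37C. CCF4-AM substrate 2 h at room temperature; 460/530 nm emission ratio, gain fitted against DMSO.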

[15] = target: Cellular tumor antigen p53 (Homo sapiens) (UniProt P04637); assay: TOX21_p53_BLA_p2_ratio: Tox21 HCT-116 p53 Agonism Beta-lactamase Assay, Ratio, Phase 2 (AID 2283592; active means hit-call score of the fitted dose curve at least 0.9, where 1 is the maximum)
How it was run: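 Gain-of-signal p53 agonism was scored from the beta-lactamase FRET ratio (460/530 nm, 405 nm excitation) in HCT116 cells treated 16 h at 37C, 5% CO2, with DMSO serving as negative control and baseline.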

[16] = TOX21_p53_BLA_p3_viability: Viability Assessment in the Tox21 HCT-116 p53 Agonism Beta-lactamase Assay, Phase 3 (AID 2283593; active means hit-call score of the fitted dose curve at least 0.9, where 1 is the maximum;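 further: cells exposed to compound for 16 h before reading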)
How it was run: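 HCT116 cells, 4000/well, dosed 5 h after plating by pin transfer (217-fold dilution from DMSO stock) and incubated 16 h at 37C, 5% CO2. Viability read as ATP luminescence with CellTiter-Glo after 30 min at room temperature.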

[17] = TOX21_p53_BLA_p4_viability: Viability Assessment in the Tox21 HCT-116 p53 Agonism Beta-lactamase Assay, Phase 4 (AID 2283597; active means hit-call score of the fitted dose curve at least 0.9, where 1 is the maximum;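 further: hits lower the luminescence signal meaning cytotoxicity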)
How it was run: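 Following a 16 h exposure at 37C, the treated HCT116 wells were first read for the FRET ratio. They were then lysed with CellTiter-Glo, and ATP luminescence was recorded after 30 min at room temperature.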

[18] = read-out: UDP glucuronosyltransferase (UGT1A6), UGT1A6 (gene 54578); assay: LTEA_HepaRG_UGT1A6: Life Technologies and Expression Analysis (LTEA) Assay for UDP glucuronosyltransferase (UGT1A6) using HepaRG (AID 2283539); conditions: mRNA level, 48 h; actives raise or lower the signal
How it was run: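 Expression was quantified by TaqMan qRT-PCR on Fluidigm arrays with ACTB/GAPDH/POLR2A normalization and bidirectional fitting against 0.5% DMSO. HepaRG cells (~100,000/well) were treated in duplicate for 48 h at eight half-log concentrations up to 100 uM in serum-free induction medium.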

[19] = ATG_XTT_Cytotoxicity: Cytotoxicity Assessment in the Attagene TRANS-FACTORIAL HepG2 Assay (AID 2283584; active means hit-call score of the fitted dose curve at least 0.9, where 1 is the maximum)
How it was run: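 Viability endpoint from XTT after 24 h chemical exposure of reporter-transfected human HepG2 liver cells; signal loss fitted relative to DMSO negative control.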

Sequence of Cellular tumor antigen p53 (Homo sapiens) (P04637 whole entry, looked up): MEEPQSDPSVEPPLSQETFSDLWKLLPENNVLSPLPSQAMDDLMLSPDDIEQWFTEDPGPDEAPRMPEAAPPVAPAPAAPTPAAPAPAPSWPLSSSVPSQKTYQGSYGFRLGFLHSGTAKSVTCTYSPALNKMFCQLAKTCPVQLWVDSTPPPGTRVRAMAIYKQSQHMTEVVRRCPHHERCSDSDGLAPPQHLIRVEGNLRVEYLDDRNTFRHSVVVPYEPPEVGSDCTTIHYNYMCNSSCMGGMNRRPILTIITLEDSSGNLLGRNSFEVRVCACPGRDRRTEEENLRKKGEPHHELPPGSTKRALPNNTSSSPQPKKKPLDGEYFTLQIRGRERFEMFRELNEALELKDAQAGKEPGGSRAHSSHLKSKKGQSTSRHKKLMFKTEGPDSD
Sequence of Signal transducer and activator of transcription 3 (Homo sapiens) (P40763 whole entry, looked up): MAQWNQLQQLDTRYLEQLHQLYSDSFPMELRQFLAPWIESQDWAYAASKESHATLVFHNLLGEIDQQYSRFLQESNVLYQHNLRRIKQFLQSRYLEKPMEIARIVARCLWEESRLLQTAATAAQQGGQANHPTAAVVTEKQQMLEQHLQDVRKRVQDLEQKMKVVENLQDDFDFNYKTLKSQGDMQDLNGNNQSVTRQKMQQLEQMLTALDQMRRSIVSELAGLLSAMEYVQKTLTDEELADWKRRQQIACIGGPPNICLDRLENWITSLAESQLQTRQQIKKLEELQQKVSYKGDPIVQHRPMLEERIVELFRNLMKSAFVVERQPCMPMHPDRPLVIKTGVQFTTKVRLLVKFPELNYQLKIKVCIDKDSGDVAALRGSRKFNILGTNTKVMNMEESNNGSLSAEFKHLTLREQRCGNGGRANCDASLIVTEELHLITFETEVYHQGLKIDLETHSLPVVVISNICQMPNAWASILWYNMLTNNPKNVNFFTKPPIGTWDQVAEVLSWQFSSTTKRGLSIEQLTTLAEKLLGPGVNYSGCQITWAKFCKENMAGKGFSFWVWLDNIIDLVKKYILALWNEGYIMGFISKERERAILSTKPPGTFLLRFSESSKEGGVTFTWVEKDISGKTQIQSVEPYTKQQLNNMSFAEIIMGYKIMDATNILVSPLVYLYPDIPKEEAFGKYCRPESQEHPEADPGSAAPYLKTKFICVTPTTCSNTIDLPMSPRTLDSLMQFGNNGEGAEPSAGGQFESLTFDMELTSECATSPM

## CCCCCCOCCO
[1]
  outcome: inactive
[2]
  AC50: 9.92 µM (active)
[3]
  outcome: inactive
[4]
  outcome: inactive
[5]
  outcome: inactive
[6]
  outcome: inactive
TIMP1, TIMP1 (gene 7076)
  outcome: inactive
[7]
  outcome: inactive
[8]
  outcome: inactive
[9]
  outcome: inactive
[10]
  outcome: inactive
[11]
  outcome: inactive
[12]
  outcome: inactive
[13]
  outcome: inactive
[14]
  outcome: inactive

## Cc1ccc(C)c(O)c1C
[1]
  outcome: inactive
[2]
  outcome: inactive
[3]
  outcome: inactive
[4]
  outcome: inactive
[5]
  outcome: inactive
TIMP1, TIMP1 (gene 7076)
  outcome: inactive
[7]
  outcome: inactive
[8]
  outcome: inactive
[10]
  outcome: inactive
[11]
  outcome: inactive
[12]
  outcome: inactive
[15]
  outcome: inactive
[16]
  outcome: inactive
[14]
  outcome: inactive
[17]
  outcome: inactive

## CCOC(=O)CCC(=O)OCC
[1]
  outcome: inactive
[2]
  outcome: inactive
[3]
  outcome: inactive
[4]
  outcome: inactive
[5]
  outcome: inactive
[6]
  outcome: inactive
TIMP1, TIMP1 (gene 7076)
  outcome: inactive
[7]
  outcome: inactive
[8]
  outcome: inactive
[9]
  outcome: inactive
[10]
  outcome: inactive
[18]
  outcome: inactive
[11]
  outcome: inactive
[12]
  outcome: inactive
[19]
  outcome: inactive
[13]
  outcome: inactive
[15]
  outcome: inactive
[14]
  outcome: inactive

## Nc1ccc(S(=O)(=O)c2ccc(N)cc2)cc1
[1]
  outcome: inactive
[2]
  AC50: 0.767 µM (active)
[3]
  outcome: inactive
[5]
  outcome: inactive
[6]
  outcome: inactive
TIMP1, TIMP1 (gene 7076)
  outcome: inactive
[7]
  outcome: inactive
[8]
  outcome: inactive
[9]
  outcome: inactive
[10]
  outcome: inactive
[18]
  outcome: inactive
[11]
  outcome: inactive
[12]
  outcome: inactive
[19]
  outcome: inactive
[13]
  outcome: inactive
[15]
  outcome: inactive
[14]
  outcome: inactive
[17]
  outcome: inactive
